Compound activity from PubChem BioAssay.
VLA-4 inh: inhibition in a human VLA-4 binding assay; P13612; VLA-4 expressing cells, ligand binding flow cytometry; inhibition, % (about 7 µM as worked out from the volumes in the protocol); hit rate 0.2% among 330,000; AID 2557; in the data active = inhibition above about 50%
MEX-5 binding: C. elegans MEX-5 TCR-2 RNA binding activity; AID 1832; activity score (negative = inhibition of binding), % at 10 µM; Q9XUB2; MEX-5/FITC-TCR2 RNA binding, fluorescence polarization; active compounds read low; hit rate 0.38% among 300,000;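 active = inhibition past about -25% in most replicates, and total fluorescence under double the plate's negative control median, limit read from the data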
JMJD2C inh: blocks human GASC-1 demethylase activity. Q9H3R0. GST-JMJD2C(1-420) H3K9me3 demethylation, DELFIA europium. inhibition, % at 2.35 µM. hit rate 0.069% among 330,000;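 active = more than half of a compound's replicate wells show inhibition beyond 50%, single wells judged on their own value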;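 also: signal counts dimethyl H3K9 product captured on neutravidin plate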
V-ATPase pHluor: regulators of yeast V-ATPase proton transport; response, % at 10 µM; S. cerevisiae, pHLuorin cytosolic pH fluorescence; hit rate 0.37% among 350,000; in the data active = response mostly above about 7.3%, no sharp cut-off; inactive = mostly below about 5.4%; also: actives read high
Exocytosis inh: lytic granule exocytosis inhibition; TALL-104 LAMP-1 surface exposure, flow cytometry; cells stimulated with thapsigargin and PMA; inhibition, % at 10 µM; hit rate 0.66% among 360,000; AID 651702;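 active = inhibition above about 55%, limit read from the data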
HTR2A ag: activates the mouse 5-HT2A serotonin receptor. hit rate 0.66% among 360,000. activation, % at 7.6 µM. P35363. CHO-K1 mHTR2A beta-arrestin complementation, luminescence; percent of 30 µM serotonin response;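 active = activation above a run cutoff, the mean activation of all tested compounds plus 3 SD, cut at about 14% in these data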
Target sequence (P35363 whole entry, looked up): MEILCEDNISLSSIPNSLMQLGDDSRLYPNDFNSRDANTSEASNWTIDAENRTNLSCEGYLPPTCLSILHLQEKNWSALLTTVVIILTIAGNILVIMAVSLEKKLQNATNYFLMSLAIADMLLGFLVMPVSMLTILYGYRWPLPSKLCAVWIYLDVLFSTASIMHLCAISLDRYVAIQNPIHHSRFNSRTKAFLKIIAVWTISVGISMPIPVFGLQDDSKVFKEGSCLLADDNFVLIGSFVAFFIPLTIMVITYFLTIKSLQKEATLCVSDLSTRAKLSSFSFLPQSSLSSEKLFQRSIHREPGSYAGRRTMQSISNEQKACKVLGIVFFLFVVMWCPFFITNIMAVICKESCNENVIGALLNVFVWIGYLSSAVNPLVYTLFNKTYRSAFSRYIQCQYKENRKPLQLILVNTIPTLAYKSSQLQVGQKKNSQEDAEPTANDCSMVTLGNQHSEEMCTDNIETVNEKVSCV
Each line names hits and unclear results; the compound was inactive in the other large screens. This is a sample that favours compounds with a hit; in the whole collection about 2.2% have one here.

COC(=O)c1ccc2nc(C3CCCCC3)c(Cc3ccc(OC)cc3C)n2c1	none (no result: VLA-4 inh, MEX-5 binding, JMJD2C inh, V-ATPase pHluor)
COc1ccc(OC)c2cc3ccccc3cc12	Exocytosis inh 103.5 (no result: VLA-4 inh, MEX-5 binding, JMJD2C inh)
CC(=O)Nc1cccc(Oc2nc(-c3ccccn3)nc3ccccc23)c1	MEX-5 binding -35
CCCCCCC(=O)N(O)C1CC(=O)N(c2ccc(Br)cc2)C1=O (centres undefined)	Exocytosis inh 102.9
COCCNC(=O)C1(C)Cc2c(-c3cccc(C(N)=O)c3)ccnc2O1 (centres undefined)	none (no result: VLA-4 inh, MEX-5 binding, JMJD2C inh, V-ATPase pHluor)
COc1ccc2o/c(=N\O)c(C(=O)Nc3ccccc3OC)cc2c1	Exocytosis inh 64
O=C(Cc1csc(Nc2nc(=S)[nH]c3ccccc23)n1)NCCCN1CCN(c2ccccc2F)CC1	Exocytosis inh 84
O=C(OCCOc1cccc(Cl)c1)c1cc(S(=O)(=O)N2CCOCC2)ccc1F	JMJD2C inh inconclusive
CS(=O)(=O)c1nc(-c2ccc(Br)cc2)cc(-c2ccccc2)c1C#N	none
N=C(N)SCc1ccccn1	none
CCOC(=O)CCn1c(CC(=O)OCC)nc2ccccc21	none
Cc1ccc(-n2ncc(C(=O)Nc3cc(Cl)ccc3C)c2C2CCNCC2)cc1C	V-ATPase pHluor 31.7
S=C(Nc1ccc2nsnc2c1)N1CCCCCC1	Exocytosis inh 76.6
CC1(OC(=O)c2cccs2)C(=O)C=C2C=C(c3ccsc3)OC=C2C1=O (centres undefined)	MEX-5 binding -26.9 (no result: V-ATPase pHluor, Exocytosis inh, HTR2A ag)
Cc1ccc(C(=O)NCc2ccccn2)cc1S(=O)(=O)N1CCCCC1	none
CCOc1cccc(C2C(C(=O)c3ccc(C)o3)=C(O)C(=O)N2c2nccs2)c1 (centres undefined)	MEX-5 binding -71.1
NC(=O)c1ccccc1NC(=O)CN1CCN(Cc2ccc(Cl)cc2Cl)CC1	none
CC(=O)Oc1cc2cccc(OC(C)=O)c(=O)c2c(OC(C)=O)c1OC(C)=O	MEX-5 binding -61
CC1CCCC(NC(=O)COC(=O)c2cccc(S(=O)(=O)N3CCCCC3)c2)C1C (centres undefined)	none (no result: MEX-5 binding)
CCC(C)c1ccccc1NC(=O)COC(=O)c1ccc2[nH]c3c(c2c1)CCCC3 (centres undefined)	Exocytosis inh 61
O=[N+]([O-])c1cc(-c2ncccn2)c([N+](=O)[O-])s1	Exocytosis inh 78.0
CCCCNC(=O)C1(C)CCN1C(=O)c1ccc2c(c1)CCO2 (centres undefined)	none (no result: VLA-4 inh, MEX-5 binding, JMJD2C inh, V-ATPase pHluor)
CC1=C(C(=O)OCCc2ccccc2)C(c2ccsc2)NC(=O)N1C (centres undefined)	V-ATPase pHluor 23
O=C(Nc1ccc(Cl)c(Cl)c1)c1ccc(Cn2cc(Cl)cn2)cc1	none (no result: VLA-4 inh)
CC1=C(C(=O)OCc2ccccc2)C(c2ccsc2)NC(=O)N1C (centres undefined)	none
NC(=O)C1CCN(C(=O)c2ccc3c(=O)n(Cc4ccco4)c(SCC(=O)c4ccc(F)cc4)nc3c2)CC1	none (no result: V-ATPase pHluor, Exocytosis inh, HTR2A ag)
CCOc1cc(/C=C2/C(=O)ON=C2C)ccc1OCc1ccccc1F	MEX-5 binding inconclusive, Exocytosis inh 78
COc1ccc(C(=O)NCCCN2CCCC2=O)cc1S(=O)(=O)N1CCOCC1	none (no result: VLA-4 inh, MEX-5 binding, JMJD2C inh, V-ATPase pHluor)
CC(=O)C(=Nc1ccc(Cl)cc1Cl)NNc1cccc(Cl)c1	Exocytosis inh 84.9
Cc1c(N2C(=O)/C(=C/c3ccc(N(C)C)cc3)N(C)C2=S)c(=O)n(-c2ccccc2)n1C	none (no result: VLA-4 inh, MEX-5 binding, JMJD2C inh)
Cn1c(C(=O)Nc2ccc3c(c2)OCCO3)cc2c(=O)n(C)c3ccccc3c21	Exocytosis inh 79.6
Cc1ccsc1C(=O)NCCc1c[nH]c2ccccc12	none
Cc1cn([C@H]2C[C@H](O)[C@@H](CCC(=O)NCC3CCCO3)O2)c(=O)[nH]c1=O (some centres undefined)	none (no result: VLA-4 inh, MEX-5 binding, JMJD2C inh, V-ATPase pHluor)
CCOc1cc(Br)c(/C=C2/C(=O)N(C)C(=S)N2CC(=O)OC)cc1OC	MEX-5 binding -31.8
CN(C)c1ccc(C(=O)c2ccccc2C(=O)O)cc1[N+](=O)[O-]	none
N#CC(C(=O)NC1CCCCC1)c1nc2ccccc2nc1N1CCN(c2ccccc2F)CC1 (centres undefined)	none (no result: MEX-5 binding, JMJD2C inh)
Cc1cnc(CNC(=O)c2ccc3sc([C@H]4C[C@H](O)[C@@H](CO)O4)nc3c2)cn1	none (no result: VLA-4 inh, MEX-5 binding, JMJD2C inh, V-ATPase pHluor)
Cc1ccc(-c2cc(Cc3ccccn3)c(=O)[nH]n2)cc1	none (no result: JMJD2C inh)
